A3A deaminase: blocks human APOBEC3A ssDNA deamination. inhibition, % at 20 µM. AID 493011. P31941. hit rate 0.41% among 330,000. recombinant A3A, FAM/TAMRA ssDNA deamination fluorescence;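 active = at least 40% inhibition at 20 µM here, with at most 30% in a related deaminase screen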;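 also: plate controls were A3A with DMSO for no effect and wells lacking A3A enzyme for full effect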
aDG glyco up: alpha-DG glycosylation activation. hit rate 0.22% among 360,000. Pro5-aDG cells, alpha-DG glycosylation AlphaScreen (IIH6); 0% Pro5, 100% B10-LARGE cell signal. activation, % at 10 µM. AID 624168;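 active = activation of at least 8% versus controls, or a plate z-score of at least 8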;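 also: Pro5 are CHO cells carrying HIG-tagged alpha-DG that lacks glycosylation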
PHOSPHO1 inh: inhibitors of human PHOSPHO1 phosphatase | hit rate 1.1% among 290,000 | recombinant PHOSPHO1, absorbance phosphatase assay | inhibition, % at 13.3 µM | Q8TCT1 | AID 1565; in the data active = inhibition above about 60%
ALR H2O2 inh: blocks human ALR sulfhydryl oxidase activity. P55789. purified ALR, DTT oxidation, H2O2 HRP-luminol luminescence. inhibition, % (test concentration not listed). hit rate 3.8% among 290,000. AID 485317;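 active = mean replicate inhibition above about 79%, with every replicate also reaching it, limit read from the data; inconclusive = only one of the two criteria met; inactive = mean below limit and not every replicate reaching it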
Target sequence (P55789 whole entry, looked up): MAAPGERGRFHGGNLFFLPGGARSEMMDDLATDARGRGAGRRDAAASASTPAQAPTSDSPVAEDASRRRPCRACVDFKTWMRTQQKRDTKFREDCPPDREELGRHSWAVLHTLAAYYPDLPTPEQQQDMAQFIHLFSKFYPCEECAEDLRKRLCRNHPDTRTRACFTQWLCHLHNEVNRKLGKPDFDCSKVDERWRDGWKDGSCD
APOBEC3G inh: blocks human APOBEC3G single-stranded DNA deamination; Q9HC16; recombinant A3G, ssDNA deamination FAM/TAMRA fluorescence; inhibition, % at 20 µM; hit rate 0.28% among 330,000; AID 493012;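 active = inhibition of at least 40% at 20 µM, with no more than 30% in the related APOBEC3A deaminase screen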;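 also: plate controls were DMSO wells with A3G for no effect and wells lacking A3G enzyme for full effect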
Target sequence (Q9HC16 whole entry, looked up): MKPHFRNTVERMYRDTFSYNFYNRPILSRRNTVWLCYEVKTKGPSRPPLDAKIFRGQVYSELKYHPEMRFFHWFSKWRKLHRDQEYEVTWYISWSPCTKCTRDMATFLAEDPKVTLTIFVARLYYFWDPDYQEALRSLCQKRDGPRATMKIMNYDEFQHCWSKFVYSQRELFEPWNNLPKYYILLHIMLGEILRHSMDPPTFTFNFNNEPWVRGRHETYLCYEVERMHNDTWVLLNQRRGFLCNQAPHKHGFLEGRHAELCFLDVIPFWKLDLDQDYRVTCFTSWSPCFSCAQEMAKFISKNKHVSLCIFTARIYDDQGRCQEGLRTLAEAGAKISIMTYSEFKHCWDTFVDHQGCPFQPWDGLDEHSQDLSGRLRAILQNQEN
rCAG binder: binds r(CAG) RNA repeats. inhibition, % at 3 µM. AID 651821. r(CAG) RNA repeat, TO-PRO-1 dye displacement fluorescence. hit rate 1.3% among 370,000;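 active = inhibition above the plate cutoff, the mean of all test compounds on that plate plus 3 SD, cut at about 35% in these data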;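 also: 0% = DMSO alone and 100% = 100 µM mitoxantrone as full dye displacement; higher means more dye released from RNA so lower well fluorescence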
rCAG binder conf: r(CAG) RNA repeat binding, confirmation; shares compounds with rCAG binder; TO-PRO-1 dye displacement fluorescence; inhibition, % at 3 µM; hit rate 70% among 4,300; AID 652065;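 active = inhibition above a per-plate cutoff, the mean inhibition of sample wells plus 3 SD, cut at about 35% in these data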;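 also: loss of TO-PRO-1 fluorescence as compound displaces dye from 1x1 AA loop RNA; 0% = DMSO only wells and 100% = 100 µM mitoxantrone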
dCAG dye counter: DNA CAG dye complex inhibition counter-screen; d(CAG) DNA oligo TO-PRO-1 dye displacement, fluorescence; inhibition, % at 3 µM; AID 652068; shares compounds with rCAG binder; hit rate 94% among 4,300;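 active = inhibition above its plate's cutoff, the mean test-well inhibition plus 3 SD, cut at about 4.8% in these data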;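 also: 0% = DNA dye mix with DMSO and 100% = 100 µM mitoxantrone; hits displace the dye from DNA and so lower well fluorescence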
* hit, by the source's call; u = inconclusive; x = no result shown. Shown are actives, neighbours in structure and some others; about 5.4% of the full set was active somewhere.

SMILES	A3A deaminase	aDG glyco up	PHOSPHO1 inh	ALR H2O2 inh	APOBEC3G inh	rCAG binder	rCAG binder conf	dCAG dye counter
O=C(c1ccco1)[C@@H]1[C@@H]2C(=O)N(c3ccc(Br)cc3)C(=O)[C@@H]2C2c3ccccc3C=CN21 (some centres not stated)	x	-0.2	68.4*	x	x	38.1*	29.4	15.6*
COC(=O)c1cc2c(c3c4ccccc4n(S(=O)(=O)c4ccccc4)c13)C(=O)N(C)C2	x	x	x	x	x	8.4	x	x
FC(F)(F)c1cc(Cl)c2nc(-c3ccc(Cl)cc3)c(Cc3ccsc3)n2c1	x	-0.2	x	x	x	51.2*	16.1	6.1*
CCOc1ccc(-n2c(=S)sc3c(=O)[nH]c(SCC(=O)C(C)(C)C)nc32)cc1	-4.4	-0.7	-7.3	18.4	-12.7	37.2*	66.2*	30.1*
Cc1cc(OCC(=O)NC(Cc2ccc(Cl)cc2)C(=O)O)c2c(C)c(C)c(=O)oc2c1 (configuration not stated)	5.3	-0.2	2.7	-9.8	-12.3	45.1*	41.6*	9.4*
CC1CCCN(S(=O)(=O)c2ccc(C(=O)Nc3nnc(-c4ccco4)o3)cc2)C1 (configuration not stated)	0.4	0.5	57.8	9.3	-6.4	41.1*	37.9*	13.2*
CCOC(=O)/C=c1\s/c(=C(\C#N)C(=O)NC)n(-c2ccccc2)c1=O	-1.2	-0.2	11.0	-25.9	-3.9	-3.9	x	x
CS(=O)(=O)C1=NSC2=NC(=O)/C(=C\c3ccc(OC(=O)c4ccco4)c(Br)c3)C(=N)N21	-3.0	-0.2	34.4	20.3	-4.7	40.3*	83.1*	52.5*
CCOC(=O)[C@]12CCCC=C1N(Cc1ccc(OC)cc1)C(=O)[C@@H]2CC(=O)NCc1cccc(C(F)(F)F)c1	x	x	x	x	x	2.2	x	x
CCOC(=O)CSc1nc2c(sc(=S)n2-c2ccc(OCC)cc2)c(=O)[nH]1	1.0	0.4	-7.3	1.5	6.3	43.2*	38.8*	10.2*
COc1ccc(-c2cc(C(F)(F)F)c3c(n2)sc2c(O)cc(=O)[nH]c23)c(OC)c1	-9.2	0.1	-4.0	x	-11.2	42.2*	41.7*	14.4*
CCOC(=O)Cc1cc(=O)n2[nH]cc(-c3cccc(Br)c3)c2n1	-1.2	-0.2	52.5	34.5	-5.8	67.0*	53.2*	17.3*
CC(=O)Nc1ccc(NC(=O)Oc2ccccc2)cc1	-5.8	-0.1	10.1	x	-3.5	-1.6	x	x
CCN(c1ccccc1)S(=O)(=O)c1ccc(C(=O)Nc2nnc(-c3ccco3)o2)cc1	-1.3	0.5	16.2	7.9	-8.3	57.2*	45.4*	15.3*
O=S(=O)(c1cccs1)N1CCCc2nc(-c3ccccc3)ccc21	x	x	x	x	x	2.6	x	x
CCN(CC)C(=O)CSc1nc2c(sc(=S)n2-c2ccc(C)cc2C)c(=O)[nH]1	0.2	-0.1	9.3	x	3.3	39.2*	46.5*	14.6*
COc1cc(/C=C2\SC(=S)N(C(C(=O)O)c3ccccc3)C2=O)cc(OC)c1OC (configuration not stated)	-2.2	-0.1	32.2	x	-7.6	56.0*	64.3*	24.4*
O=[N+]([O-])c1ccc(-c2nc(Nc3ccc(O)cc3)c3ccccc3n2)cc1	-2.3	0.0	-11.5	-13.1	-6.4	36.6*	21.4	10.3*
COC(=O)C1CN(Cc2ccc(OC)cc2)CCS(=O)(=O)N1Cc1cn(Cc2ccc(Cl)cc2)nn1 (configuration not stated)	x	x	x	x	x	6.6	x	x
O=C(Cc1csc(NC(=O)Nc2cccc(Cl)c2)n1)NCc1ccccn1	-4.5	0.4	x	x	-11.6	38.6*	15.3	14.4*
O=C(Nc1ccc(F)cc1)OCc1cn(Cc2cc(F)ccc2F)nn1	x	x	x	x	x	2.2	x	x
CC1(C)CC(=O)C2=C(C1)Nc1ccccc1[S@]2=O	5.6	0.1	32.2	x	5.3	-0.5	x	x
CC(C)(C)c1ccc(CC(=O)N2CCC2(C)C(=O)NS(=O)(=O)c2ccc(Cl)cc2)cc1 (configuration not stated)	x	-0.5	x	x	x	36.8*	52.2*	17.2*
COc1ccc(C(=O)Nc2ccc3c(c2)C(=O)N(C)[C@H]2CC[C@H](CC(=O)NCC4CC4)O[C@@H]2CO3)cc1	x	x	x	x	x	3.0	x	x
O=S(=O)(c1ccc(F)cc1)N1CCCc2nc(-c3ccc(Br)cc3)ccc21	x	x	x	x	x	0.6	x	x
SMILES	A3A deaminase	aDG glyco up	PHOSPHO1 inh	ALR H2O2 inh	APOBEC3G inh	rCAG binder	rCAG binder conf	dCAG dye counter
COc1cc(/C=C2\S/C(=N/S(=O)(=O)c3ccc(C)cc3)NC2=O)c([N+](=O)[O-])cc1OC	-4.0	-0.2	0.1	20.9	-8.9	85.5*	84.0*	51.0*
Cc1ccc([C@@H]2CC=C(C(=O)O)[C@H](c3ccc(C(C)(C)C)cc3)N2S(=O)(=O)c2ccc(C)cc2)cc1	0.0	0.3	x	x	-1.7	90.3*	83.8*	47.9*
Cc1ccc(CSc2n[nH]c(N)n2)cc1	-4.2	-0.1	-3.4	0.3	3.2	-1.4	x	x
Cc1ccccc1Cn1cc(CN2[C@@H](Cc3ccccc3)COc3cc(Br)ccc3S2(=O)=O)nn1	x	x	x	x	x	8.6	x	x
COc1cccc(/C=N/Nc2snc(SC)c2C#N)c1	1.6	-0.1	-26.6	-4.2	-6.7	46.6*	36.1*	15.1*
CCC(C)NC(=O)CSc1nc2c(sc(=S)n2-c2cc(Cl)ccc2OC)c(=O)[nH]1 (configuration not stated)	-5.3	-0.1	42.2	x	-9.5	46.0*	38.4*	8.5*
CC(C)c1ccc(NC(=O)Cc2c(C(=O)O)n(C)c3ccccc23)cc1	-2.4	-0.2	18.4	97.0*	-4.9	50.6*	30.9	5.8*
CCCc1cc(=O)oc2cc(C)cc(OCC(=O)N[C@@H](CSCc3ccccc3)C(=O)O)c12	2.8	0.4	-7.7	-7.9	-7.2	61.9*	50.2*	13.4*
COCC(=O)N1C[C@H]2CON(C)[C@H]2C[C@H]1c1cccc(-c2cc(Cl)cc(Cl)c2)c1	x	x	x	x	x	6.1	x	x
CCCSc1nnc(-c2c[nH]c3ccccc23)n1CC	-4.1	0.0	-3.3	-8.9	-2.6	-2.0	x	x
O=C(OCc1cn(Cc2c(F)cccc2F)nn1)N1CCOCC1	x	x	x	x	x	1.3	x	x
OC(c1ccccc1)(c1ccccc1)C1CCN(CCCOc2cccnc2)CC1	x	x	x	x	x	1.4	x	x
CC(=O)CC[C@H]1CC[C@]2(CCCN(C(=O)c3ccc4ccccc4n3)C2)O1	x	x	x	x	x	-1.1	x	x
COCc1[nH][nH]c(=O)c1C=Nc1ccc(C(F)(F)F)cc1	-4.2	0.0	11.4	19.7	-4.8	-2.0	x	x

Assay outcomes (PubChem)
